# From the supplement of paper PMC6555819
# System: LXRb:RXRa (NR concentration 270 nM, RXRa partner concentration 90 nM)
# Experiment: PBM binding z-score (relative to random genomic background probes); higher = stronger binding; sequences stand for … in GC…GCGATTGACAGCGTAGAATGAAGG
# Method: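 Protein-binding microarray (Agilent 4x180K custom design, double-stranded 60-nt probes: 5' GC cap, 34-nt variable region, 24-nt constant primer region; full probe sequence given). Purified or IVT nuclear receptor:RXRα heterodimers (3:1 NR:RXRα, mostly 270:90 nM) or homodimers were incubated for 1 h in PBS with 2% milk and no ligand, then detected with Alexa488 antibodies. Fluorescence from o1-orientation probes (~5 replicates averaged) was converted to z-scores against 500 random hg19 background probes. Variable regions are seed direct-repeat (DR0–DR5) sites, all their single-nucleotide variants and half-site ablations.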
row,Sequence,PBM binding z-score
1,CGAACGAGGTCATCCAGGACAGTGAATACATTGA,5.42
2,AATAAAGGGTCATCGTAGGCCAGAGTACGCACAG,5.46
3,AGAATGAGGTCATTAAGATCAGGGAATTGCGGTC,4.71
4,CGCACTAGGTCATCCAGGACAGTGAATACATTGA,2.21
5,TTACCAAGGTGAACGGTCGTTGATGCACGCCTTG,0.334
6,TTACCAAGGTGAAAGGTCGTTGCTGCACGCCTTG,2.89
7,TAGCCTAGGTTATGGGCCAGTATACCACGCGAAC,0.13
8,CCTACTGGGCCATTCAGAGGGCATTGATCATATG,-0.224
9,TCTCGGAGGACACCAAAGGTCAGAGCTCGACATC,3.46
10,ATATGTAGGTTAGCTGGGGTCATTCACACTAGGC,5.1
11,CGAACTAGGTCATTGACAGGACAGTGGATAGTAA,1.97
12,CCTACTGGGCCATTCAGAGGTCAATGATCATATG,3.64
13,TATCAAAGTTCAAAGGTAACGTAAGTATCCACAC,4.98
14,AGAATGAGGTTAAGTTCAGGGAAACAGAATACAT,2.78
15,TGTATGAGGTTAAAGATCAGGGAACGTGGCGTCG,2.16
16,TGTCAAAGTTCAAAGGTGACGTAAGTATCCACAC,5.06
17,ATATGTAGTTTATCGGGTCATTCAGTTTGCGCAT,2.94
18,CGAACTACGTCATCCAGGACAGTGAATACATTGA,-0.00555
19,CCGACTGGGGCAAGGTCACCATAACGCACAGCCA,2.81
20,TAGCCTAGGTCATTCAGGGGCAAGTATAGAAAGC,4.97

row,Sequence,PBM binding z-score
1,AGTCAAAGTTCATCTAGGTAACATAAGATATGCT,3.93
2,CGTCCAAGGTTAAGGTCAGTGAAAGAGACTCGAA,2.62
3,CCTACTGGTCCAAGGTCATTGATCAGTCAAAGCA,3.52
4,CGTCAAAGATCAAGGTAACGTAACAGAAAGCAGC,0.0744
5,CCTTACGGGTAACGAGGTTATAGCACGACGAGCG,0.414
6,CCTACGGGGCCACGAAAGGTCATTGATTCAGTGA,5.02
7,TAGCCTAGGTCATGCGGCCCAGTATAGTGTCGGC,1.69
8,CGTCCGAGGTCATAGGAGGTCAGTGAAGACAGAT,6.8
9,CAAACTAGGTCAAGGTCTAAGTCGGTTTGTGCCA,1.6
10,CGAACGAGGTCATGAGTTGATAGCAAATGCCGAT,4.51
11,ATCGAAAGGTCCACGAGGTGAGTATACACCGTTT,-0.0349
12,AGTCAAAGTTCAGGACGAGGTAACGTTAAGCACG,1.77
13,GCTTACAGGTCAAAGGTTATAGCATGAATAGAAT,6.06
14,CGAACAAGGTCATTGACAGGACAGTGAATAGTAA,4.62
15,GCTGCTAGGTCAACTGATGGCCAGCTAAAGCTCG,1.66
16,CGTCAAAGTTCAACTGAGGTAACGTAAAGCACGC,4.09
17,CCAACTGGGCCAAAAAGGTCATTGATGCCGATAA,4.36
18,GCTTACGGGTCCAAGGTTATAGCATGAATAGAAT,0.855
19,TATTCAGGGTCAAAGGCCAGAGTACGAATGTCGA,5.77
20,TCTAGTTGGTCTAAGGTCACACACTCGAAATGCG,4.1
